Test results: PubChem BioAssay AID2284145 (EPA ToxCast)
Calls of active or inactive are those of the source. The calls were made as follows: active = hit-call score of the fitted dose curve at least 0.9, where 1 is the maximum; inactive = score below 0.9.

Target: human Adrenoceptor beta1 Antagonism, ADRB1 (gene 153) (UniProt P08588)
Experiment: ERF_TW_GPCR_hADRB1: Eurofins (ERF) G Protein-Coupled Receptor (GPCR) Radioligand Binding LeadHunter Assay for human Adrenoceptor beta1 Antagonism
Procedure: ERF_TW_GPCR_hADRB1 is a biochemical, single-readout assay that uses extracted gene-proteins in a cell-free assay. Measurements were taken 2 hour after chemical dosing in a 96-well plate. See beta1 Human Adrenoceptor GPCR Binding (Antagonist Radioligand) Assay, Panlabs.ERF_TW_GPCR_hADRB1 is an assay component calculated from the ERF_TW_GPCR_hADRB1 assay. It is designed to measure radioligand binding using a type of binding reporter as detected by scintillation counting with radiometry technology.Data from the assay component ERF_TW_GPCR_hADRB1 was analyzed at the assay endpoint, ERF_TW_GPCR_hADRB1, in the positive analysis fitting direction relative to DMSO as the negative control and baseline of activity. Using a type of binding reporter, loss-of-signal activity can be used to understand changes in radioligand binding as they relate to gene ADRB1. To generalize the intended target to other relatable targets, this assay endpoint is annotated to the gpcr intended target family, where the subfamily is adrenoceptor.
Human recombinant adrenergic beta1 receptors expressed in HEK 293 cells are used in modified Tris-HCl buffer pH 7.4. A 25 ug aliquot is incubated with 0.03 nM [125I]Cyanopindolol for 120 minutes at 25C. […] Receptors are filtered and washed, the filters are then counted to determine [125I]Cyanopindolol specifically bound. […]

Chain of human Adrenoceptor beta1 Antagonism, ADRB1 (gene 153) (P08588 whole entry, looked up): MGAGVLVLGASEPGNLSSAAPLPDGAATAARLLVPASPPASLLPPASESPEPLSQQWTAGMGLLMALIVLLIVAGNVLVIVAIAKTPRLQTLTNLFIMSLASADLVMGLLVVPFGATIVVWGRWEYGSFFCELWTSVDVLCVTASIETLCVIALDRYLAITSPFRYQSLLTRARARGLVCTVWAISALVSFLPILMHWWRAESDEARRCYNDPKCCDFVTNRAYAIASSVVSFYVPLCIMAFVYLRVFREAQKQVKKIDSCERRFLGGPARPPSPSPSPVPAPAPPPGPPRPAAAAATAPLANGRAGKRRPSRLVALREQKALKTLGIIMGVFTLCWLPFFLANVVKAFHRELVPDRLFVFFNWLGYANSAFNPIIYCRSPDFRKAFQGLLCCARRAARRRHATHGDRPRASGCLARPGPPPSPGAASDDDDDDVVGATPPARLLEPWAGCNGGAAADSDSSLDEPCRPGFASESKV

Compound	AC50
O=C(/C=C/c1ccc(O)cc1)CC(=O)/C=C/c1ccc(O)cc1	1130 nM (active)
